The list is not random: actives were taken first. Their share in the collection is about 2.9%.
KLK7 zymogen act: activates the human kallikrein-7 zymogen | P49862 | purified proKLK7, EDANS-DABCYL substrate fluorescence; 100% is mature enzyme control, 0% vehicle | activation, % at 7 µM | actives 0.9% (n = 370,000) | AID 652039;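 active = activation above the mean of all tested compounds plus 3 SD, computed per campaign excluding outliers beyond control limits, cut at about 13% in these data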
PLCb3 inh: blocks human PLC-beta3 enzyme activity; Q01970; Purified PLC-beta3, fluorogenic substrate, fluorescence; inhibition, % at 12.2 µM; actives 0.18% (n = 370,000); AID 720704
PLCg1 inh: inhibitors of human phospholipase C gamma1 | P19174 | purified PLC-gamma1, fluorogenic substrate, fluorescence | inhibition, % at 12.2 µM | actives 0.84% (n = 370,000); in the data active = inhibition above about 9.5%
ADAM10 inh: inhibits human ADAM10; inhibition, % at 7 µM; recombinant ADAM10, EDANS/DABCYL FRET peptide cleavage, 3 h; O14672; actives 0.62% (n = 370,000);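 active = inhibition above a per-campaign cutoff equal to the mean of compounds falling between control-based bounds plus 3 SD, cut at about 20% in these data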
Target sequence (O14672 214-748 limits assumed): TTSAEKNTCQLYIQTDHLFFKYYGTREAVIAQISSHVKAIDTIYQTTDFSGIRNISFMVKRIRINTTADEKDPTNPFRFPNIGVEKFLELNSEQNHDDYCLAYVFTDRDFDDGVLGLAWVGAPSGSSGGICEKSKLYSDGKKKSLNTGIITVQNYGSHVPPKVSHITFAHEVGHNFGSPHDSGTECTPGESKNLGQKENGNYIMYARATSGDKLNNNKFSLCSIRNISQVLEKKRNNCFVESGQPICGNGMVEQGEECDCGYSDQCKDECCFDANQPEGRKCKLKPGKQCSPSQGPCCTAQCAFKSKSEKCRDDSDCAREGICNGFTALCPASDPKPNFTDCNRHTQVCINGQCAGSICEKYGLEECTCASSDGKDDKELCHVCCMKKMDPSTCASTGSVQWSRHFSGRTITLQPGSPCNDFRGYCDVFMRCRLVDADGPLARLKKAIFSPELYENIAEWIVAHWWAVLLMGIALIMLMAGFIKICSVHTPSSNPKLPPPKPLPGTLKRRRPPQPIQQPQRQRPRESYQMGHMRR
ADAM17 inh: inhibits human ADAM17; P78536; recombinant ADAM17, EDANS/DABCYL FRET peptide cleavage; inhibition, % at 6.95 µM; actives 0.83% (n = 370,000); AID 720648;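 active = inhibition above the mean of compounds lying between control limits plus 3 SD, set per campaign, cut at about 8.5% in these data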
ADAM10 confirm: confirmation of inhibitors of human ADAM10; shares compounds with ADAM10 inh; ADAM10 QFRET peptide cleavage, EDANS fluorescence; inhibition, % at 6.95 µM; actives 1% (n = 2,100);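 active = inhibition above about 20% chosen separately for each screening run, limit read from the data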
ADAM17 ctr: inhibits human ADAM17 in ADAM10 exosite counter-screen; shares compounds with ADAM10 inh; ADAM17 QFRET peptide cleavage, EDANS fluorescence; inhibition, % at 6.95 µM; actives 0.5% (n = 2,100);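 active = mean triplicate inhibition above the solvent-only control wells' mean plus 3 SD, cut at about 12% in these data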
ADAM10 ctr: ADAM10 inhibition, counter-screen for ADAM17 exosite hits. shares compounds with ADAM17 inh. recombinant ADAM10, EDANS/DABCYL FRET peptide cleavage, 3 h. inhibition, % at 6.95 µM. actives 47% (n = 2,900);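 active = mean inhibition over the triplicate runs exceeds the activity threshold set in the earlier primary screen, cut at about 20% in these data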
ADAM17 confirm: human ADAM17 inhibition, confirmation; AID 743257; inhibition, % at 6.95 µM; actives 65% (n = 2,900); shares compounds with ADAM17 inh; recombinant ADAM17, EDANS/DABCYL QFRET peptide cleavage;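 active = mean inhibition across replicates above the hit cutoff set in the primary screen, cut at about 8.5% in these data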
PLCgamma1 ctr: inhibits human PLC-gamma1 in PLC-beta3 counter-screen. shares compounds with PLCg1 inh. purified PLC-gamma1, fluorogenic substrate, fluorescence. inhibition, % at 12.3 µM. actives 3.1% (n = 3,300). AID 743258; in the data active = inhibition above about 9.5%
PLCbeta3 conf: confirmation of human PLC-beta3 inhibitors | shares compounds with PLCg1 inh | purified PLC-beta3, fluorogenic substrate fluorescence | inhibition, % at 12.3 µM | actives 1% (n = 3,300) | AID 743261
Numbers stand for hits; 0 = inactive; - = no result given. Cut-off read from the data, not from the text of the source, unless noted: active = inhibition above about 11%; inactive = the rest.

SMILES	KLK7 zymogen act	PLCb3 inh	PLCg1 inh	ADAM10 inh	ADAM17 inh	ADAM10 confirm	ADAM17 ctr	ADAM10 ctr	ADAM17 confirm	PLCgamma1 ctr	PLCbeta3 conf
CC1(Cc2ccccc2OC(F)(F)F)C(=O)Nc2ccc(-c3ccsc3)cc21 (stereo not given)	0	0	11	30	10	0	0	24	14	0	0
COc1ccccc1-c1cc(C(=O)O)c2c(=O)n(C)c(=O)n(Cc3ccccc3)c2n1	0	0	0	0	0	-	-	-	-	-	-
O=C(CSc1ccc(Cl)cc1Cl)N1CCC(c2nc3ccccc3s2)CC1	0	0	11	21	12	0	0	0	13	0	0
CN1C(=O)C2(NCCc3c2[nH]c2ccccc32)c2ccccc21 (stereo not given)	0	0	0	0	0	-	-	-	-	-	-
O=C(CCNS(=O)(=O)c1ccccc1C(F)(F)F)NCCCSc1ccccc1	0	0	11.8	0	8.7	-	-	0	10.1	0	0
Cc1ccc(N(C)S(=O)(=O)c2cccc(C(=O)N3CCN(Cc4ccccc4)CC3)c2)cc1	0	0	10.8	0	9.3	-	-	0	0	0	0
COc1ccc(N=C2SC(CC(=O)Nc3ccccc3)C(=O)N2Cc2ccco2)cc1 (stereo not given)	0	11	0	28	9.3	0	0	20	14	0	0
COC(=O)C(NC(=O)c1ccccc1C)(Nc1ncc(S(=O)(=O)c2ccc([N+](=O)[O-])cc2)s1)C(F)(F)F (stereo not given)	0	0	12	33	12	0	0	0	0	0	0
CCN1CCN(c2ccc(S(=O)(=O)N3CCOCC3)cc2NC(=O)CC(NC(C)=O)c2ccccc2)CC1 (stereo not given)	0	0	0	0	0	-	-	-	-	-	-
O=C(COC(=O)c1ccccn1)Nc1ccc(S(=O)(=O)N2CCOCC2)cc1	0	0	0	0	0	-	-	-	-	-	-
COc1cc(/C=N/NC(=O)c2ccc(C)nc2)cc([N+](=O)[O-])c1O	0	0	9.9	22	0	0	0	-	-	0	0
S=C(Nc1ccc(Nc2ccccc2)cc1)NN1CCOCC1	0	0	0	0	0	-	-	-	-	-	-
O=C(NCc1ccccc1)c1onc(CSc2ccc(Cl)cc2)c1C(=O)NCc1ccccc1	0	0	0	0	0	-	-	-	-	-	-
Clc1ccccc1NCSC1=NCCS1	0	0	0	0	0	-	-	-	-	-	-
CNc1nc(N)c([N+](=O)[O-])c(Nc2cccc(OC)c2)n1	-	0	0	0	0	-	-	-	-	-	-
CC(=O)Oc1ccc(C(=O)Nc2cccc(C(=O)c3ccc(C)c(C)c3)c2)cc1	0	0	15	32	16	0	0	0	12	0	0
N/C(=N\N=C\c1ccc2c(c1)OCO2)c1nonc1N	0	13.1	9.8	0	9.8	-	-	0	0	0	0
COC(=O)[C@]12C[C@H](CC(=O)NCc3cccs3)C(=O)N(Cc3ccco3)C1=C[C@H](C1CCCC1)O[C@@H]2C	0	0	0	0	0	-	-	-	-	-	-
CCN(CC(=O)Nc1ccc(NC(C)=O)cc1)C(=O)c1ccc(N(C)S(=O)(=O)c2ccc(C)cc2)cc1	0	0	0	0	0	-	-	-	-	-	-
O=C(OCc1ccccc1Cl)c1cc([N+](=O)[O-])ccc1N1CCOCC1	0	0	14	20	0	0	0	-	-	0	0
CN1CCN(c2oc(COc3ccc(-c4ccccc4)cc3)nc2C#N)CC1	0	0	10.9	26.6	18.1	0	0	23.4	14.3	0	0
O=C(O)c1ccccc1/C=N/NC(=S)NC1CCCCC1	0	0	11	23	0	0	0	-	-	0	0
CCOc1ccc(N2CC(C(=O)Nc3cccc(S(=O)(=O)N4CCCCC4)c3)CC2=O)cc1 (stereo not given)	0	0	10.9	21.9	0	0	0	-	-	0	0
C/C=C1\NC(=O)[C@H](C)NC(=O)[C@@H](NC(=O)[C@H](Cc2ccc(O)cc2)NC(=O)[C@@H](NC(=O)/C(C)=C/C)C(C)C)[C@@H](C)OC(=O)[C@H](CC(C)C)NC(=O)[C@@H](CCC(=O)O)NC1=O	0	0	0	0	0	-	-	-	-	-	-
COc1ccc([N+](=O)[O-])cc1NC(=S)NC(NC(=O)C(c1ccccc1)c1ccccc1)C(Cl)(Cl)Cl (stereo not given)	0	0	11.6	32.1	19.2	0	0	29.1	13.9	0	0
SMILES	KLK7 zymogen act	PLCb3 inh	PLCg1 inh	ADAM10 inh	ADAM17 inh	ADAM10 confirm	ADAM17 ctr	ADAM10 ctr	ADAM17 confirm	PLCgamma1 ctr	PLCbeta3 conf
CCCCN(C(=O)NC(=O)Nc1cc(C)ccc1C)S(C)(=O)=O	0	0	0	0	0	-	-	-	-	-	-
O=[N+]([O-])c1ccc(N=Nc2ccc(O)cc2O)cc1	0	0	0	0	0	-	-	-	-	-	-
Clc1ccccc1CSc1nnc(-c2ccccn2)n1Cc1ccco1	0	0	12	21	0	0	0	-	-	0	0
O=C(NC(=S)Nc1ccc(S(=O)(=O)Nc2nccs2)cc1)c1ccc(F)c(F)c1	0	0	14	24	11	0	0	0	0	0	0
CC(C)C[C@H](NC(=O)c1[nH]cnc1C(=O)N[C@H](C)c1ccccc1)C(=O)OCc1ccccc1	0	0	9.6	27	13	0	0	46	21	0	0
Cc1ccccc1NC(=O)COc1ccc2c(c1)OC(C)(C)CC2=O	0	0	0	0	0	-	-	-	-	-	-
CCC(C)Sc1cc(C)c(C#N)c2nc3ccccc3n12 (stereo not given)	0	0	0	0	0	-	-	-	-	-	-
O=C(NC(c1ccc(Cl)cc1)c1c(O)ccc2ccccc12)c1ccccc1 (stereo not given)	0	0	0	0	0	-	-	-	-	-	-
O=C(NCC1CCN(Cc2ccc(F)cc2)CC1)C1CCCN(c2ncnc3c2nc2n3CCCCC2)C1 (stereo not given)	0	0	0	0	0	-	-	-	-	-	-
CC(C)(C)Nc1scc(-c2ccccc2)[n+]1-c1ccccc1	0	0	9.7	42	0	0	0	-	-	0	0
CN1C(=O)c2cc(NS(=O)(=O)c3ccc(F)cc3)ccc2OC[C@H]2O[C@@H](CC(=O)NCC(F)(F)F)CC[C@@H]21	0	0	12	26	0	0	0	-	-	13	17
CCN(CC)C(=O)C1CCN(c2ncnc3c2cnn3-c2ccc(C)cc2C)CC1	0	0	0	0	0	-	-	-	-	-	-
N#C/C(=C\c1ccccc1)C(=O)NNS(=O)(=O)c1cccc([N+](=O)[O-])c1	0	0	11.0	69.3	34.8	0	0	0	0	0	0

Assay outcomes from PubChem BioAssay.
